Measured values taken from PubChem BioAssay AID504727 (Broad Institute, 2011).
Unmarked numbers belong to inactive results. Active and inactive are the calls of the source.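 How the source made its calls: active means fitted half-maximal concentration AC50 at or below ten times the highest valid tested dose, with signal falling as DNA is displaced (actives reach about 34 µM in these data); inconclusive means flat fit at moderate signal loss, or poor fit quality; inactive means the rest, including signal rising instead of falling.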

test: acridine orange-DNA binding displacement – biochemical, fluorescence polarization, cherry-picked samples, set 2, artefact control for KSHV LANA DNA-binding inhibitor project, dose response (AID 504727); conditions: series mostly up to 35 µM; activity change, negative = DNA displacement: at the top concentration;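 on activity change, negative = DNA displacement: 0% = median of neutral control wells and -100% = mitoxantrone positive control wells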

| Structure (SMILES) | activity change, negative = DNA displacement | AC50 |
| --- | --- | --- |
| CCC(=O)Oc1ccc2c(c1)O/C(=C\c1ccco1)C2=O | -9.88% |  |
| Cc1ccc(N=Nc2c(O)[nH]c3ccc(F)cc23)cc1 | 64.6% |  |
| COc1ccc(NC(=O)COC(=O)c2c(-c3ccccc3)noc2C)cc1 | 5.5% |  |
| O=C1c2ccccc2C(Nc2ccc3c(c2)OCCO3)N1Cc1ccc2c(c1)OCO2 (stereo not drawn) | 3.63% |  |
| Oc1ccc2nnc3c(Br)cnn3c2c1 |  | 8340 nM (active) |
| Cn1c(=O)c(NCCc2ccccc2)c2c3c(cccc31)C(=O)c1ccccc1-2 |  | 1140 nM (active) |
| Cc1c(NC(=O)CCC2CCCCC2)cc(C(=O)N2CCOCC2)cc1[N+](=O)[O-] | -1.94% |  |
| CCCCn1nc(CC(=O)O)c2ccccc2c1=O | 2.89% |  |
| Cc1ccc(NC(=O)CN(C)C(=O)c2nn(C)c(=O)c3ccccc23)cc1 | 0.898% |  |
| CCn1c(-c2ccc([N+](=O)[O-])cc2)n[nH]c1=S | -3.7% |  |
| CCNc1nc(NC(C)C)nc(NS(=O)(=O)c2ccc(N)cc2)n1 | 4.91% |  |
| COc1ccc(-c2nc(C(=O)O)cs2)cc1OC | 3.6% |  |
| CCCCn1c(=O)[nH]c2nc3cc(N)ccc3nc2c1=O |  | 3750 nM (active) |
| COc1cc(O)c(C(C)=O)c(CC(=O)O)c1 | 1.3% |  |
| CCN(Cc1ccccc1)C(=O)c1cccc(S(=O)(=O)N2CCN(Cc3ccccc3)CC2)c1 | 6.01% |  |
| CC(C)(C)OC(=O)C[C@@H]1C/C=C\C[C@H](CC(=O)N(CCO)Cc2ccccc2)C(=O)N[C@@H](c2ccccc2)COC1=O | -2.7% |  |
| Cc1cccc(NC(=O)CN2C(=O)NC(C)(c3ccc4ccccc4c3)C2=O)n1 (stereo not drawn) | 1.9% |  |
| Cc1nc2c(=O)[nH]c(=S)[nH]c2[nH]c1=O | 9.35% |  |
| Cc1sc2nnn(CC(=O)N3CCN(C(=O)c4ccco4)CC3)c(=O)c2c1C | -0.188% |  |

| Structure (SMILES) | activity change, negative = DNA displacement | AC50 |
| --- | --- | --- |
| O=C1c2ccccc2C(=O)C1c1ccccn1 | -2.43% |  |
| COc1ccc(N(C(=O)c2ccc(Cl)cc2)C2=CC3CCC(C2)N3C)cc1 (stereo not drawn) | 4.22% |  |
| Cc1ccc(NC(=O)CN2C(=O)N/C(=C/c3cccn3-c3ccc(C(=O)O)cc3)C2=O)cc1 | 25% |  |
| COc1cccc(-c2cc(C(=O)N3CCN(S(=O)(=O)c4ccccc4)CC3)[nH]n2)c1 | -0.76% |  |
| COc1ccc(NS(=O)(=O)c2ccc(C)c(C(=O)N(C)Cc3ccc(OC)cc3OC)c2)cc1 | 2.65% |  |
| C/C(=N/NC(=O)c1ccncc1)c1cc2ccc(O)cc2oc1=O |  | 343 nM (active) |
| O=C(O)c1ccc2c(c1)[C@@H]1C=CC[C@@H]1[C@H](c1ccccn1)N2 | -0.65% |  |
| COc1ccc(OC2CCN(S(=O)(=O)c3ccc(OC)cc3)CC2)cc1 | 0.058% |  |
| O=C(O)CC(C(=O)O)N1C(=O)/C(=C/C=C/c2ccco2)SC1=S (stereo not drawn) | 5.71% |  |
| N#CC1=C(N)Oc2ccc3ccc(O)cc3c2C1c1ccsc1 (stereo not drawn) | 4.01% |  |
| COc1cccc2c1C(=O)c1c(O)c3c(c(O)c1C2=O)C[C@](O)(C(C)=O)C[C@H]3O[C@@H]1C[C@@H](N)[C@@H](O)[C@@H](C)O1 |  | 2980 nM (active) |
| Cc1cc(/C=N/Nc2ccc([N+](=O)[O-])cn2)c(C)n1-c1cccc(C(=O)O)c1 | 17.9% |  |
| Cc1cccc(N(Cc2ccccc2)C(=O)C2CCN(C(=O)c3ccccc3C)CC2)c1 | 1.55% |  |
| CCCOc1ccc(C=Nc2ccc(OC)c(S(=O)(=O)N3CCOCC3)c2)c(O)c1 | -0.786% |  |
| CCc1noc(C)c1C(=O)N1CCCC(N2CCN(c3ccc(F)cc3)CC2)C1 (stereo not drawn) | -1.73% |  |
| CCOCCCn1c(SCC(=O)NC(C)(C)C)nc2ccccc2c1=O | -0.81% |  |
| S=c1[nH]nc([C@@H]2C[C@H]2c2ccccc2)n1-c1ccccc1Cl | 2.19% |  |
| Nc1nc(-c2ccc(C(=O)O)cc2)cs1 | 2.05% |  |
| Nc1ccc2c(O)cc(S(=O)(=O)O)cc2c1 | 0% |  |
